Measurements reported in PubChem BioAssay AID602229 (The Scripps Research Institute Molecular Screening Center, 2012).
In all, about 360,000 compounds went through this assay and about 1,300 (0.36%) were called active.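 Rule for the calls: active = inhibition above the mean of all tested compounds plus 3 SD (cut at about 70% in these data); inactive = the rest.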 For the sample, actives were picked, then their nearest neighbours and some compounds at random.

target: Photoreceptor-specific nuclear receptor (Homo sapiens) (UniProt Q9Y5X4); experiment: NR2E3 agonists in two-hybrid cells, primary screen, cell-based, luminescence, CHO-S, Gal4-NCOR/VP16-NR2E3 (AID 602229); settings: luciferase, at 3.98 µM, stronger effect = higher value;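 note: 0% = DMSO with NR2E3 transfected cells and 100% = cells lacking NR2E3 construct; higher means lower luciferase signal from less NR2E3 corepressor binding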
Sequence (Q9Y5X4 whole entry, looked up, the tested form may be a part): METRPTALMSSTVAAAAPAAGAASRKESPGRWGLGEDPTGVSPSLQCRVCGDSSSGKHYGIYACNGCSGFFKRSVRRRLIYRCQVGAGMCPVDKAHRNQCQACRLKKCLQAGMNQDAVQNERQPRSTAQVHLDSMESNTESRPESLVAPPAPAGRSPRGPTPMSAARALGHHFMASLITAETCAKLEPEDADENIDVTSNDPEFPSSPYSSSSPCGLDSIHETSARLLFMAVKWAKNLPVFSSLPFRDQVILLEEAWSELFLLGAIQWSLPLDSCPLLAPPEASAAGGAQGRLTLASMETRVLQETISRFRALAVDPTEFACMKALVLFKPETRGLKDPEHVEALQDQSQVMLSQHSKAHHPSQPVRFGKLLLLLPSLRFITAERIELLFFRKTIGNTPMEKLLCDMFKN

Inhibition of corepressor binding, active:
Cc1nc2c(OCc3cccc(Cl)c3)cccn2c1N(C)CC1CC1 79.4%, COc1ccc(CNc2ncnc3ccccc23)cc1 96.1%, COc1ccc2c(c1)c(=Cc1ccc(N(C)C)cc1)c1cc(-c3ccccc3)[n+](C)n12 82.2%, CCOC(=O)N1CCN(C(=O)C2CCN(c3ncnc4c3sc3cccc(F)c34)CC2)CC1 78.5%, CCCCCCCCn1c2c(c(=N)c3c1CCC3)CCCC2 92%, CC[C@H]1CN2CCc3cc(OC)c(OC)cc3[C@@H]2C[C@@H]1C[C@H]1NCCc2cc(OC)c(OC)cc21 104%, CCN1/C(=C\c2ccc3ccccc3[n+]2CC)Sc2cc(C)ccc21 89.4%, Cc1ccc(NS(=O)(=O)c2ccc(-c3coc(C)n3)cc2)c(C)c1 73.5%, CC(C)N=C1CCCC1C(=S)SSC(=S)C1CCCC1=NC(C)C (stereo not drawn) 82.3%, CCOC(=O)N1CCN(C(=O)c2ccc(S(=O)(=O)Nc3cccc(C(F)(F)F)c3)cc2)CC1 78.3%, O=C(NC(Nc1nc2ccc([N+](=O)[O-])cc2s1)(C(F)(F)F)C(F)(F)F)c1ccccc1 102%, COc1ccc(C(=O)NC2CCCc3c2cnn3-c2cccc(C)c2C)c(OC)n1 (stereo not drawn) 91.3%

Inhibition of corepressor binding, inactive:
Cc1nc2c(-c3ccccc3)c(C)[nH]n2c(=O)c1Cl 9.97%, CCOC(=O)c1cnc2ccc(F)cc2c1Nc1ccc2c(c1)OCCO2 -13.2%, Cc1ccc(C)c(NC(=O)COC(=O)c2nn(C)c(=O)c3ccccc23)c1 8.19%, C=CCNC(=O)c1ccccc1SCc1c(C)noc1C -20.3%, O=S(=O)(c1ccc(F)cc1)N1CCN=C1SCc1cccc(F)c1 3.65%, CCCn1c(C)cc(C(=O)COC(=O)c2c(C)nn(-c3ccccc3)c2C)c1C 17.1%, Cc1nc2c(OCc3ccc(Cl)cc3Cl)cccn2c1N(C)CC1CC1 -9.82%, CN(C)C1CN(Cc2cn(Cc3ccccc3)nn2)S(=O)(=O)C1 (stereo not drawn) -4.65%, COc1ccc(OC)c(NC(=O)CN(C)CCOc2ccc(Br)cc2)c1 7.2%, Cc1nc(-c2ccc(F)cc2)c(CC(=O)N2CCN(S(=O)(=O)c3ccc(F)cc3)CC2)s1 -1.49%, CC1=C(C(=O)NC2CC(C)(C)Cc3c2cnn3-c2ccc(C)cc2)OCCO1 (stereo not drawn) -12.3%, COc1ccc(CCNC(=O)CC2SC(=Nc3cc(C)cc(C)c3)NC2=O)cc1OC (stereo not drawn) -33.4%, Cc1cc2ccccn2c1C(=O)c1cccc(S(=O)(=O)N2CCOCC2)c1 2.82%, Cc1ccc(F)cc1NC(=O)CSCc1c(C)noc1C -16.1%, CC(=O)N1CCN(C(=O)c2cccc(S(=O)(=O)Nc3ccc(C)cc3)c2)CC1 -16.4%, CC(/C=C/c1ccco1)=N/NC(=O)C1COc2ccccc2O1 (stereo not drawn) -22.3%, CCCCN1C[C@H](c2ccc(Br)cc2)[C@@H](CC(=O)Nc2ccc(Br)cc2)C1=O -20.7%, COc1ccc(S(=O)(=O)Nc2cccnc2)c(Cl)c1Cl -20.2%, COc1ccc(S(=O)(=O)NCCOc2ccccc2)cc1F -29.5%, CCOC(=O)C1=C(CNC2CCCCC2)NC(=O)NC1c1cc(C)ccc1C (stereo not drawn) -26.1%, CC1CN(Cc2ccco2)C(=S)N(c2ccccc2)C1=O (stereo not drawn) 10.4%, CC(C)C1Nc2c(C(=O)O)cccc2C(Nc2ccccc2C(=O)O)C1(C)C (stereo not drawn) 6.02%, O=C(CCc1ccc(S(=O)(=O)NC2CCCCC2)cc1)NCc1ccccc1 9.81%, O=C(/C=C/c1ccc(F)cc1)NC(=S)NNC(=O)c1cccnc1 -36.2%, CC1(C)O[C@@H]2CC3C4C[C@H](F)C5=CC(=O)C=CC5(C)C4C(O)CC3(C)[C@]2(C(=O)CO)O1 (stereo partly drawn) 7.42%, COc1cccc(C(=O)Nc2c3c(nn2-c2cccc(C)c2C)CS(=O)(=O)C3)c1OC -6.84%, Cc1cc(C(=O)OCC(=O)Nc2ccccc2Cl)c(C)o1 -11.3%, Cc1ccc(S(=O)(=O)NC(C)C(=O)NCc2ccc(Cl)cc2)cc1 (stereo not drawn) -5.53%, COC(=O)c1ccc2c(c1)S(=O)(=O)NC2C (stereo not drawn) 1.74%, COc1ccc(C(=O)NC2CC(C)(C)Cc3c2cnn3-c2ccccc2)c(OC)c1 (stereo not drawn) -23.7%, O[C@@H]1C[C@H](c2ccccc2)N(Cc2cccs2)C[C@H]1n1cc(C2CC2)nn1 5.46%, O=C(COc1ncnc2ccccc12)NC(=O)NCc1ccccc1 9.2%, CCc1cccc(NC(=O)COC(=O)C2CCN(c3ccc(C(F)(F)F)cn3)CC2)c1 -19.1%, CC(=O)Nc1ccc(S(=O)(=O)NNC(=O)CCc2ccccc2)cc1 -9.18%, CC1(C)OC(=O)C2=C(CC(c3ccccc3)OC2CCc2ccccc2)O1 (stereo not drawn) -2.84%, Cc1ccsc1CNn1cnnc1SCc1ccccc1F 1.17%, CC(C)N(Cc1nnc(-c2ccc(Cl)cc2)o1)C(=O)C1=COCCO1 -16.3%, CCOCCCNC(=O)C(=O)NCCCOCC 8.99%, COc1ccc(S(=O)(=O)Nc2ccc3oc(C)c(C(C)=O)c3c2)cc1 60.2%, CCOC(=O)N1CCN(C(=O)C2CCN(Cc3ccc(OC)cc3OC)CC2)CC1 9.52%, CC(C)c1ccc(S(=O)(=O)N2CCN(C(C)C(=O)NC3CCCC3)CC2)cc1 (stereo not drawn) -5.61%, O=C(CCNC(=O)c1ccc(Cl)cc1)NC1CCCc2ccccc21 (stereo not drawn) -14.3%, COc1ccc(OCCNS(=O)(=O)Cc2ccccc2)cc1 -15.6%, S=C(NN=Cc1ccccn1)Nc1ccccn1 52.5%, O=C(Cc1ccc(S(=O)(=O)N2CCOCC2)s1)N1CCN(c2ccc(C(F)(F)F)cc2[N+](=O)[O-])CC1 27.1%, Cc1ccc(Cn2cc(CN3CC(N4CCN(C)CC4)CS3(=O)=O)nn2)cc1 (stereo not drawn) 9.78%
